In all, about 5,500 compounds went through this assay and about 2,000 (36%) were called active. Roughly 18% stayed inconclusive and do not appear here. No stated cut-off is given here; in the data, active means normalized growth mostly below about 0.91 (no sharp cut-off); inconclusive means no clear call, values can overlap the other calls; inactive means mostly above about 0.92. The list shows a part of the results.
Test: chemical genetic growth profiling, strain panel (AID 1159580);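 further: tested at 20 µM; growth read once vehicle control cultures reached saturation at 30 °C; 1 = growth at the plate median or of vehicle wells; lower values mean less growth of the strain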
Conditions: growth OD
[1] = S. cerevisiae deletion strains, locus YAL013W, strain DEP1, active compounds read low
[2] = S. cerevisiae deletion strains, locus YBR229C, strain ROT2, active compounds read low
[3] = S. cerevisiae deletion strains, locus YDL101C, strain DUN1, active compounds read low
[4] = S. cerevisiae deletion strains, locus YDL134C, strain PPH21, active compounds read low
[5] = S. cerevisiae deletion strains, locus YDR150W, strain NUM1, active compounds read low
[6] = S. cerevisiae deletion strains, locus YEL061C, strain CIN8, active compounds read low
[7] = S. cerevisiae deletion strains, locus YGR078C, strain PAC10, active compounds read low
[8] = S. cerevisiae deletion strains, locus YHR030C, strain SLT2, active compounds read low
[9] = S. cerevisiae deletion strains, locus YHR087W, strain rtc3, active compounds read low
[10] = S. cerevisiae deletion strains, locus YJL187C, strain SWE1, active compounds read low
[11] = S. cerevisiae deletion strains, locus YJR043C, strain POL32, active compounds read low
[12] = S. cerevisiae deletion strains, locus YJR075W, strain HOC1, active compounds read low
[13] = S. cerevisiae deletion strains, locus YLR039C, strain RIC1, active compounds read low
[14] = S. cerevisiae deletion strains, locus YLR058C, strain SHM2 (second series), active compounds read low
[15] = S. cerevisiae deletion strains, locus YLR085C, strain ARP6, active compounds read low
[16] = S. cerevisiae deletion strains, locus YLR262C, strain YPT6, active compounds read low
[17] = S. cerevisiae deletion strains, locus YML094W, strain GIM5, active compounds read low
[18] = S. cerevisiae deletion strains, locus YMR219W, strain ESC1, active compounds read low
[19] = S. cerevisiae deletion strains, locus YMR263W, strain SAP30, active compounds read low
[20] = S. cerevisiae deletion strains, locus YMR307W, strain GAS1, active compounds read low
[21] = S. cerevisiae deletion strains, locus YNL153C, strain GIM3, active compounds read low
[22] = S. cerevisiae deletion strains, locus YNL298W, strain CLA4 (second series), active compounds read low
[23] = S. cerevisiae deletion strains, locus YNL322C, strain KRE1, active compounds read low
[24] = S. cerevisiae deletion strains, locus YNR030W, strain Alg12, active compounds read low
[25] = S. cerevisiae deletion strains, locus YPL055C, strain LGE1, active compounds read low
[26] = S. cerevisiae deletion strains, locus YPL241C, strain CIN2, active compounds read low
[27] = S. cerevisiae deletion strains, locus YPR135W, strain CTF4, active compounds read low
[28] = S. cerevisiae strains, strain wild type, active compounds read low

Measured: normalized growth

Cn1c(=S)[nH]c2cc(C(F)(F)F)ccc21
active: [6] 0.888 | [13] 0.538 | [15] 0.378 | [16] 0.733 | [22] 0.803 | [27] 0.617
inactive: [1] 0.977 | [2] 0.987 | [3] 0.968 | [4] 0.979 | [5] 0.959 | [7] 0.975 | [8] 0.767 | [9] 1 | [10] 0.98 | [11] 0.978 | [12] 1.02 | [14] 0.974 | [17] 0.911 | [18] 0.987 | [19] 0.966 | [20] 0.718 | [21] 0.997 | [23] 0.998 | [24] 0.946 | [25] 0.866 | [26] 0.925 | [28] 0.969

O=c1[nH]c2cc(C(F)(F)F)ccc2n1-c1cc(C(F)(F)F)ccc1O
inactive: [1] 1.02 | S. cerevisiae deletion strains, locus YAL040C, strain CLN3, active compounds read low 0.998 | S. cerevisiae deletion strains, locus YCL061C, strain MRC1 (second series), active compounds read low 1.01 | [5] 1.01 | S. cerevisiae deletion strains, locus YDR363W, strain ESC2, active compounds read low 1.01 | S. cerevisiae deletion strains, locus YER002W, strain NOP16, active compounds read low 1.02 | [7] 1.03 | [20] 1.02 | S. cerevisiae deletion strains, locus YNL175C, strain NOP13, active compounds read low 0.961 | S. cerevisiae deletion strains, locus YNL197C, strain WHI3, active compounds read low 0.995 | S. cerevisiae deletion strains, locus YNL224C, strain SQS1, active compounds read low 0.998 | S. cerevisiae deletion strains, locus YOR083W, strain WHI5 (second series), active compounds read low 0.903 | [25] 1.01

FC(F)(F)c1ccc2[nH]c(=S)[nH]c2c1
inactive: [1] 0.995 | [2] 0.996 | S. cerevisiae deletion strains, locus YCL061C, strain MRC1, active compounds read low 0.983 | [3] 0.983 | [4] 0.99 | [5] 0.986 | [6] 0.998 | [7] 0.982 | S. cerevisiae deletion strains, locus YGR229C, strain SMI1, active compounds read low 1 | [8] 0.89 | [9] 0.999 | [10] 0.997 | [11] 0.986 | [12] 1.01 | [13] 0.952 | [14] 0.994 | [15] 0.955 | [16] 0.963 | [17] 0.905 | [18] 1 | [19] 1.02 | S. cerevisiae deletion strains, locus YNL128W, strain TEP1, active compounds read low 0.993 | [21] 1 | [22] 0.979 | [23] 0.997 | [24] 0.977 | S. cerevisiae deletion strains, locus YOL006C, strain TOP1, active compounds read low 0.997 | [25] 0.98 | [26] 0.966 | [27] 0.779

Cc1ncc([N+](=O)[O-])n1CC(O)CCl (stereo unspecified)
inactive: S. cerevisiae deletion strains, locus YHR079C, strain IRE1, active compounds read low 0.977 | S. cerevisiae deletion strains, locus YJL095W, strain BCK1, active compounds read low 0.965 | S. cerevisiae deletion strains, locus YJR066W, strain TOR1, active compounds read low 0.956 | S. cerevisiae deletion strains, locus YLR113W, strain HOG1, active compounds read low 0.978 | S. cerevisiae deletion strains, locus YNL183C, strain NPR1, active compounds read low 0.922 | S. cerevisiae deletion strains, locus YOR231W, strain MKK1, active compounds read low 0.97 | S. cerevisiae deletion strains, locus YPL256C, strain CLN2, active compounds read low 0.933

COc1ccc(-c2nc(-c3ccc(-c4ccccc4)cc3)cs2)cc1
active: [4] 0.87
inactive: [1] 1.03 | [2] 1.01 | [3] 1.03 | [5] 1 | [6] 0.979 | [7] 1.02 | [8] 1.08 | [9] 1 | [10] 0.968 | [11] 1.03 | [12] 1.02 | S. cerevisiae deletion strains, locus YKL190W, strain CNB1, active compounds read low 0.995 | [13] 1.02 | [14] 1.02 | [15] 1.02 | [16] 1.09 | [17] 0.999 | [18] 1.01 | [19] 1.01 | [21] 1.02 | [22] 1.09 | [23] 1.01 | [24] 1.02 | [25] 1.01 | [26] 1 | [27] 1.14 | [28] 1

— PubChem BioAssay AID1159580 (chemical genetic matrix, 2015)
